Reference: the supplement of paper PMC6555819

Assays:
Experiment in all cases: PBM binding z-score (relative to random genomic background probes); higher = stronger binding; sequences stand for … in GC…GCGATTGACAGCGTAGAATGAAGG
[1] = tested on: PPARg:RXRa DBDmut IVT, anti-RXR (DBD mutation: RXRa K156A/R161A, NR concentration 270 nM, RXRa partner concentration 90 nM)
Procedure, shortened: (§1)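 For binding z-scores, the reference was random background probes on custom Agilent 4×180K protein-binding microarrays. These arrays were incubated 1 h with ligand-free nuclear receptor dimers in PBS pH 7.4, 2% milk, 0.02% Triton X-100, 1 mM DTT, 0.2 mg/mL BSA and 0.4 mg/ml salmon testes DNA. Fluorescence was scanned after antibody detection of each partner (one per run) and regression-normalized.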

[2] = tested on: PPARg:RXRa IVT, anti-PPARg (NR concentration 270 nM, RXRa partner concentration 90 nM)
Procedure, shortened: as §1

[3] = tested on: PPARg DBDmut:RXRa IVT, anti-PPARg (DBD mutation: PPARg1 K132A/R137A, NR concentration 270 nM, RXRa partner concentration 90 nM)
Procedure, shortened: as §1

[4] = tested on: PPARg DBDmut IVT, anti-PPARg (DBD mutation: PPARg1 K132A/R137A, NR concentration 270 nM)
Procedure, shortened: as §1

[5] = tested on: PPARg homodimer (NR concentration 180 nM)
Procedure, shortened: as §1

[6] = tested on: PXR:RXRa (NR concentration 270 nM, RXRa partner concentration 90 nM)
Procedure, shortened: as §1

[7] = tested on: PXR homodimer (NR concentration 270 nM)
Procedure, shortened: as §1

[8] = tested on: RARa:RXR (NR concentration 270 nM, RXRa partner concentration 90 nM)
Procedure, shortened: as §1

[9] = tested on: RARa homodimer (NR concentration 270 nM)
Procedure, shortened: as §1

[10] = tested on: RARb:RXRa (NR concentration 270 nM, RXRa partner concentration 90 nM)
Procedure, shortened: as §1

[11] = tested on: RARb homodimer (NR concentration 270 nM)
Procedure, shortened: as §1

[12] = tested on: RARg:RXRa (NR concentration 270 nM, RXRa partner concentration 90 nM)
Procedure, shortened: as §1

[13] = tested on: RARg homodimer (NR concentration 270 nM)
Procedure, shortened: as §1

[14] = tested on: RXRa DBDmut IVT, anti-RXR (DBD mutation: RXRa K156A/R161A, NR concentration 90 nM)
Procedure, shortened: as §1

[15] = tested on: RXRa homodimer (NR concentration 180 nM)
Procedure, shortened: as §1

[16] = tested on: THRa:RXRa (NR concentration 90 nM, RXRa partner concentration 90 nM)
Procedure, shortened: as §1

[17] = tested on: THRa homodimer (NR concentration 90 nM)
Procedure, shortened: as §1

[18] = tested on: VDR homodimer (NR concentration 270 nM)
Procedure, shortened: as §1

Sequence | PBM binding z-score [1] | PBM binding z-score [2] | PBM binding z-score [3] | PBM binding z-score [4] | PBM binding z-score [5] | PBM binding z-score [6] | PBM binding z-score [7] | PBM binding z-score [8] | PBM binding z-score [9] | PBM binding z-score [10] | PBM binding z-score [11] | PBM binding z-score [12] | PBM binding z-score [13] | PBM binding z-score [14] | PBM binding z-score [15] | PBM binding z-score [16] | PBM binding z-score [17] | PBM binding z-score [18]
CGAACGAGGGCATGAGTTGATTGCAAATGCCGAT | 2.89 | 1.87 | -0.365 | -0.273 | 0.304 | 0.676 | 0.4 | 0.51 | -0.117 | 1.96 | 0.769 | 1.29 | 1.48 | 2.73 | 0.985 | 1.22 | -0.209 | 1.94
TCTGCTAGGTCAACGATGGTCAGCTGATCTGCTA | 3.61 | 4.29 | -0.0935 | 1.17 | 0.984 | 1.58 | -0.669 | 2.3 | -0.39 | 4.03 | 3.36 | 4 | 4.88 | 0.835 | 2.52 | 2.99 | 0.473 | -0.511
TTACCAAGCTGAAAGGTCGTTGATGCACGCCTTG | -0.529 | 0.156 | -0.407 | -0.623 | 0.193 | 1.72 | -0.0821 | 1.66 | -0.928 | 1.36 | 1.45 | 1.06 | 0.528 | -0.0422 | 2.04 | 0.936 | -0.608 | 0.539
AGAAGGAGGGCAATGAGTTGATAGCACGGGTGGC | 3.57 | 2.64 | 0.99 | -0.352 | 0.922 | 1.39 | 4.17 | 0.2 | 0.815 | 1.92 | 1.51 | 0.896 | 1.46 | 0.955 | 0.646 | 0.385 | 0.339 | 2.51
CGAACTGGGTCAAGGACAGTGAATCTCCGCACGC | 7.45 | 7.82 | 5.86 | 3.4 | 1.92 | 1.28 | -0.104 | 1.94 | 0.123 | 3.39 | 2.55 | 3.53 | 3.36 | 0.955 | 2.54 | 2.76 | 1.56 | 0.325
TCTTTTAGTTGAAGGGCAACCGACGAGTCCGTTT | 2.2 | 0.777 | 2.36 | 1.84 | 0.00638 | 0.764 | 0.475 | 0.383 | 0.199 | 1.65 | 1.24 | 0.599 | 0.744 | 1.5 | 0.842 | 0.355 | -0.174 | 1.29
TCGAGTAGGTTACCAATGGGGCATTCAGCTTTCT | 3.39 | 2.58 | -0.0498 | -0.456 | -0.375 | 0.171 | -0.622 | 0.273 | -0.0206 | 0.992 | 0.636 | 1.2 | 0.445 | 0.401 | 0.5 | 0.261 | -0.612 | -0.59
CTCGAAAGGTCGGTTGACGTGAGTATACGGATAA | 0.129 | 0.68 | 0.821 | 0.0479 | 0.644 | 1.01 | -0.25 | 1.5 | -0.0456 | 2.91 | 1.53 | 2.54 | 2.8 | 1.06 | 2.29 | 1.21 | -0.605 | 0.501
CCAGACAGGTGAAAGGTAATTCAGTCTGGTACGC | 2.07 | 2.63 | -0.0152 | -0.567 | 1.43 | 0.676 | -0.138 | 1.49 | 0.566 | 0.958 | 0.45 | 1.04 | 0.643 | -0.17 | 1.68 | 0.696 | -0.243 | -0.314
CAAACTAGATCAAAGGTCAAAGTCGAGCCAACCA | 4.3 | 6.8 | 1.17 | 1.55 | 4.96 | 5.7 | 1.84 | 6.94 | 2.11 | 4.83 | 4.67 | 6.29 | 5.66 | 2.16 | 7.75 | 3.51 | 0.812 | 2.87
TAGCCTAGGTGATTCAGGGGCCAGTATAGAAAGC | 0.201 | 0.666 | -0.281 | 0.314 | -0.16 | -0.295 | -0.446 | 0.184 | -0.571 | 0.516 | 0.919 | 0.914 | 0.0636 | -0.561 | -0.089 | 0.651 | -0.0483 | -0.15
GCATATAGGTAATAAAAGGTGAAAGTCCGATTGT | 3.99 | 3.33 | 0.83 | 0.676 | 1.38 | 0.771 | 0.163 | 2.04 | 0.974 | 1.12 | 1.63 | 0.972 | 0.621 | 0.496 | 1.53 | 2.61 | -0.141 | 0.166
CGTCCAAGGTCAAAGGTCAGTGAAGAGATGACGG | 4.23 | 5.97 | 1.75 | 2.79 | 4.7 | 7.11 | 1.9 | 8.77 | 2.78 | 6.02 | 5.42 | 8.7 | 7.94 | 3.87 | 10 | 4.99 | 2.62 | 4.06
TCATATAGGTAAAGGGGAAAGTCGAACGATATGA | 4.16 | 2.85 | 1.41 | 1.19 | 0.621 | 0.551 | 0.506 | 0.562 | 0.996 | 0.83 | 0.241 | 0.707 | 0.688 | 1.39 | 1.21 | 0.241 | -0.0232 | -0.173
CGTCCAAGGTCAAAGGTCCGTGAAGAGATGACGG | 3.4 | 4.24 | 0.753 | 0.764 | 2.99 | 4.61 | 1.12 | 5.96 | 0.563 | 5.32 | 3.99 | 6.31 | 6.35 | 3.54 | 6.84 | 3.99 | 2.24 | 2.87
